Measurements taken from PubChem BioAssay.

Assay: probe aShh binding to arrayed compounds – biochemical, biotinylated probe, 635/667 nm fluorescence, primary screen (AID 1114);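 note: probe is biotin-labelled aShh protein from a stem cell growth factor screen; measures binding of labelled protein to compounds printed on the slide; score merges feature fluorescence at 667 nm with signal-to-noise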
Conditions: small-molecule microarray, higher = more signal

| Compound | composite z-score |
| --- | --- |
| Cc1nc2cc(Br)ccc2c(=O)n1Cc1cccc(O)c1 | -0.0946 |
| C=C[C@@H](C)[C@H](O)c1ccc(OCCO)cc1 | -0.289 |
| C=CCN1C(=O)[C@]2(O[C@H](CCO)[C@@H]([Si](C)(C)c3ccc(OC)cc3)[C@@H]2C)c2cc(NC(=O)c3ccc(OC)cc3)ccc21 | -0.0553 |
| CCOC(=O)C[C@H]1[C@H](OC(=O)c2cc3ccccc3oc2=O)[C@@H](NC(=O)c2ccc3ccccc3c2)c2cc(OCCCO)ccc2N1C(=O)Cc1ccc(OC)cc1 | 0.0588 |
| COc1ccc(C#Cc2ccc3c(c2)[C@]2(C(=O)N3)[C@H](c3ccc(OCCO)cc3)N3[C@H](c4ccccc4)[C@H](c4ccccc4)OC(=O)[C@H]3[C@@H]2C(=O)N2CCc3cc(OC)c(OC)cc3C2)cc1 | 0.0589 |
| COC(=O)c1c2oc(c1C(=O)OC)C(=O)N1CCC[C@H]1Cn1nncc1CN(Cc1ccccc1)C(=O)N[C@H](CO)CC2 | -0.221 |
| COC(=O)C(CC#Cc1ccc2c(c1)[C@]1(C(=O)N2)[C@H](c2ccc(O)cc2)N2[C@H](c3ccccc3)[C@H](c3ccccc3)OC(=O)[C@H]2[C@@H]1C(=O)N1CCCCCCC1)C(=O)OC | 1.03 |
| C=C[C@H](C)[C@H](OC(=O)Nc1ccc(OC)cc1)c1ccc(OCCO)cc1 | -0.0553 |
| [N-]=[N+]=NC[C@H](Cc1ccccc1)NC(=O)c1ccccc1 | -0.0146 |
| COc1ccc([Si](C)(C)[C@H]2[C@H](CC(=O)N3Cc4ccccc4C[C@H]3CO)O[C@@]3(C(=O)N(Cc4ccc(N5C(=O)c6cccc7cccc5c67)cc4)c4ccccc43)[C@@H]2C)cc1 | -0.279 |
| COc1ccc([Si](C)(C)[C@H]2[C@H](CC(=O)N3CCC[C@H]3CO)O[C@@]3(C(=O)N(Cc4ccc(N5CCC5=O)cc4)c4ccccc43)[C@@H]2C)cc1 | -0.0709 |
| C=CCNC(=O)[C@H]1[C@@H]2C(=O)O[C@@H](c3ccccc3)[C@@H](c3ccccc3)N2[C@@H](c2ccc(OCCO)cc2)[C@]12C(=O)Nc1ccc(C#CCNC(N)=O)cc12 | 0.163 |
| C=CCC(OC(C)=O)[C@@H]1[C@@H](N(Cc2cccc3ccccc23)C(=O)Cc2ccc(F)cc2)c2cc(OCCCO)ccc2N1C(=O)c1ccc(-c2ccccc2)cc1 (some centres not stated) | -0.0035 |
| CC1CC/C=C\[C@H]2OC34C=CCN(CCN5CCOCC5)C(=O)[C@H]3N(C(C)CO)C(=O)[C@@H]4C2C(=O)O1 (some centres not stated) | 0.147 |
| C=CCN1C(=O)[C@]2(O[C@H](CCO)[C@@H]([Si](C)(C)c3ccc(OC)cc3)[C@@H]2C)c2cc(N3C(=O)COc4ccccc43)ccc21 | -0.0858 |
| CN(C)C(=O)[C@]1(CCS(=O)(=O)c2ccccc2)N=C(c2ccc(OCCCO)cc2)O[C@@H]1c1ccccc1 | 0.582 |
| Cc1ccccc1C(O)C1C=CC2C(=O)NC(=O)C2N1Nc1ccc(Cl)cc1Cl (configuration not stated) | 0.0796 |
| O=C1c2ccccc2[C@](Cc2ccccc2I)(C(=O)NC2CC2)[C@H](c2ccc(CO)cc2)N1Cc1ccccc1C(F)(F)F | -0.147 |
| Cc1ccc(C(C)CC(O)C2C=CC3C(=O)N(c4ccccc4)C(=O)C3N2Nc2ccc(C#N)cc2)o1 (configuration not stated) | 0.138 |
| COc1ccc([Si](C)(C)[C@H]2[C@H](CCO)O[C@@]3(C(=O)N(Cc4ccccc4)c4ccc(N5C(=O)c6ccccc6Oc6ccccc65)cc43)[C@@H]2C)cc1 | 0.213 |
| COCCOC(=O)N1C(=O)[C@@]2(c3cc(C#CC4=CCCCC4)ccc31)[C@H](C(=O)N1CCCCCCC1)[C@H]1C(=O)O[C@H](c3ccccc3)[C@H](c3ccccc3)N1[C@@H]2c1ccc(OCCO)cc1 | 0.936 |
| CC(C)[C@H]1NC(=O)[C@@]23C(=O)N[C@@H](Cc4ccccc4)C2[C@H](C)[C@@]2(C)O[C@H]2C3/C=C/C/C=C\CNC(=O)[C@H](Cc2ccccc2)NC1=O (some centres not stated) | -0.0553 |
| CC(C)=CCCC(C)=CC(O)C1C=CC2C(=O)N(c3ccccc3)C(=O)C2N1Nc1ccccc1F (configuration not stated) | -0.414 |
| CC(C)C[C@@H]1NC(=O)CNC(=O)[C@@]23C(=O)N[C@@H](Cc4ccccc4)C2[C@H](C)[C@@]2(C)O[C@H]2C3/C=C/C/C=C\CNC1=O (some centres not stated) | -0.388 |
| COC(=O)[C@@]1(Cc2ccc(F)cc2)[C@H]2c3cc(C(=O)N(C)C)n(Cc4ccc(O)c(OC)c4)c3C[C@H]2CN1C(=O)c1ccccc1 | 0.207 |
| C=C(COC)C(=O)CC[C@@H](OC(=O)c1cccnc1)c1ccccc1OCCO | -0.0553 |
| CN(C)CCCNC(=O)[C@@H]1c2ccccc2C(=O)N(C2CCCCC2)[C@H]1c1ccc(CO)cc1 | 0.191 |
